The text below walks through data of PubChem BioAssay (NCI).

SMILES strings stand for the structures. Values joined by “and” are separate entries in the source; they are usually repeats but may differ in a detail not shown here. Equal entries are not always repeated. The panel holds about 79,000 compounds, 15% with a hit somewhere; the sample as a whole holds those more often. The source holds several records for some structures; these can differ, active in one and inactive in another. Active and inactive are the calls of the source. Cut-off read from the data, not from the text of the source: active = growth inhibition above about 70%; inactive = the rest.

Assay [1] is described as follows: NCI Yeast Anticancer Drug Screen. Data for the mec2-1 strain (AID 157). The conditions noted are these: S. cerevisiae mec2-1 strain, stronger effect = higher value. In outline: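 Growth inhibition is read against vehicle-treated controls after compound exposure of the mec2-1 yeast strain, which is defective in DNA damage repair or cell cycle control.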
The nature of assay [2]: NCI Yeast Anticancer Drug Screen. Data for the sgs1 mgt1 strain (AID 161).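 Note: 0% = growth of cultures given vehicle only.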 The conditions noted are these: S. cerevisiae sgs1 mgt1 strain, stronger effect = higher value. In outline:
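Percent growth inhibition was derived by comparing compound-exposed mutant yeast with vehicle-exposed cultures. The strain carries alterations in DNA damage repair.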

Assay [3] in a line: NCI Yeast Anticancer Drug Screen. Data for the cln2 rad14 strain (AID 165).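 Note: 0% = growth equal to vehicle treated cultures.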 The conditions noted are these: S. cerevisiae cln2 rad14 strain, stronger effect = higher value. In a few lines:
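Growth inhibition, relative to vehicle-treated controls, is the read-out. The test organism is a yeast strain with defined genetic alterations, cln2 rad14.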

Assay [4] can be described thus: NCI Yeast Anticancer Drug Screen. Data for the bub3 strain (AID 167). The conditions noted are these: S. cerevisiae bub3 mutant strain, stronger effect = higher value. In a few lines:
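Part of a panel of yeast mutants defective in DNA damage repair or cell cycle regulation. Each strain is grown with compound, and inhibition is calculated relative to solvent-treated cultures.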

A short description of assay [5]: NCI Yeast Anticancer Drug Screen. Data for the mlh1 rad18 strain (AID 175). The conditions noted are these: S. cerevisiae mlh1 rad18 strain growth inhibition, stronger effect = higher value. In outline:
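Cells of a genetically altered yeast strain, deficient in DNA damage repair, were treated with compound. Their growth was then compared with that of vehicle-treated cultures to give inhibition.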

The nature of assay [6]: NCI Yeast Anticancer Drug Screen. Data for the rad50 strain (AID 155).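 Note: 0% = growth of vehicle-only cultures of the same strain.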 The conditions noted are these: S. cerevisiae rad50 strain growth inhibition, stronger effect = higher value. In a few lines: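 Cells are treated with compound, grown, and their growth is then scored against vehicle-only cultures of the same repair-deficient yeast strain.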
Setting [7] is: at 5.0 µM (retest, dose inferred, filed as 0.5).
[8] abbreviates: at 50.0 µM (retest, dose inferred, filed as 5.0).

As to `O=Nc1ccc(C=C2C(=O)C=CC2=O)cc1`, the growth inhibition in assay [1] (setting [7]) was 99% (active); in assay [1] (setting [8]), 99% (active); in assay [1] (at 50.0 µM), 99.7% (active); in assay [2] (setting [7]), 94% (active); in assay [2] (setting [8]) it was 99% (active); in assay [2] (at 50.0 µM), 99.4% (active). Moreover, the growth inhibition in assay [3] (setting [7]) is 72% (active); in assay [3] (setting [8]), 98% (active); in assay [3] (at 50.0 µM), 99% (active); in assay [4] (setting [7]), 84% (active); in assay [4] (setting [8]), 99% (active); in assay [4] (at 50.0 µM), 99.4% (active). The values for the growth inhibition in assay [5] (setting [7]), in assay [5] (setting [8]) and in assay [5] (at 50.0 µM) were 97% (active), 98% (active) and 99.5% (active), respectively.

Turning to `CCc1[nH]c(=O)nc(N)c1-c1ccc(N2CCCCC2)c([N+](=O)[O-])c1`, the growth inhibition in assay [1] (setting [7]) was -23% (inactive); in assay [1] (setting [8]) it was 1% (inactive); in assay [1] (at 50.0 µM), 86.8% (active); in assay [2] (setting [7]), 0% (inactive); in assay [2] (setting [8]) it was -6% (inactive); in assay [2] (at 50.0 µM), 90.8% (active). The growth inhibition in assay [3] (setting [7]) was -31% (inactive); in assay [3] (setting [8]) it was -25% (inactive); in assay [3] (at 50.0 µM), 70.8% (active); in assay [4] (setting [7]), -25% (inactive); in assay [4] (setting [8]) it was -32% (inactive); in assay [4] (at 50.0 µM) it was 71.4% (active). For the same molecule, the growth inhibition in assay [5] (setting [7]) was -22% (inactive); in assay [5] (setting [8]), -12% (inactive); in assay [5] (at 50.0 µM) it was 90.8% (active).

As for `COC1OCC(O)C(O)C1O` (stereo not drawn), the growth inhibition in assay [6] (at 50.0 µM) was -2.4% (inactive) [middle of 4 runs]; in assay [1] (at 50.0 µM) it was 8.15% (inactive) [middle of 4 runs]; in assay [2] (at 50.0 µM), 1.2% (inactive) [middle of 4 runs]; in assay [3] (at 50.0 µM) it was -8.1% (inactive) [middle of 4 runs]; in assay [4] (at 50.0 µM) it was -0.95% (inactive) [middle of 4 runs]; in assay [5] (at 50.0 µM) it was -7.4% (inactive) [middle of 4 runs].

As for `O=C(NC(C(=O)O)c1ccccc1)OCc1ccccc1` (stereo not drawn), the growth inhibition in assay [6] (setting [7]) is -3% (inactive); in assay [6] (setting [8]) it was -3% (inactive); in assay [6] (at 50.0 µM), -3% (inactive) and -15.4% (inactive) and 0.9% (inactive); in assay [2] (setting [7]), -1% (inactive); in assay [2] (setting [8]) it was -2% (inactive); in assay [2] (at 50.0 µM), -23.6% (inactive) and -3.2% (inactive). In addition, the growth inhibition in assay [4] (setting [7]) was -1% (inactive); in assay [4] (setting [8]), -2% (inactive); in assay [4] (at 50.0 µM) it was -8.4% (inactive) and 21.4% (inactive); in assay [5] (setting [7]) it was 3% (inactive); in assay [5] (setting [8]), -1% (inactive); in assay [5] (at 50.0 µM), -7.9% (inactive) and 2.55% (inactive) and 48.3% (inactive).

Take `CCOC(=O)Nc1c(C)cc(C)c(Br)c1C`: the growth inhibition was -12% (inactive) in assay [1] (setting [7]); 6% (inactive) in assay [1] (setting [8]); 98.7% (active) in assay [1] (at 50.0 µM); 1% (inactive) in assay [2] (setting [7]); 12% (inactive) in assay [2] (setting [8]); 94.9% (active) in assay [2] (at 50.0 µM). Further, the growth inhibition was 0% (inactive) in assay [3] (setting [7]); -20% (inactive) in assay [3] (setting [8]); 98.9% (active) in assay [3] (at 50.0 µM); -5% (inactive) in assay [4] (setting [7]); -8% (inactive) in assay [4] (setting [8]); 98.6% (active) in assay [4] (at 50.0 µM). In addition, the growth inhibition is 9% (inactive) in assay [5] (setting [7]), 22% (inactive) in assay [5] (setting [8]) and 99.2% (active) in assay [5] (at 50.0 µM).

Regarding `N#CCCC(CCC#N)(CCC#N)C(=O)c1ccccc1`, the growth inhibition in assay [1] (setting [7]) is -15% (inactive); in assay [1] (setting [8]), -6% (inactive); in assay [1] (at 50.0 µM), 15.8% (inactive) and -3.15% (inactive); in assay [2] (setting [7]), 7% (inactive); in assay [2] (setting [8]), 8% (inactive); in assay [2] (at 50.0 µM) it was 33.2% (inactive) and -28.8% (inactive). The growth inhibition in assay [3] (setting [7]) was 4% (inactive); in assay [3] (setting [8]) it was 14% (inactive); in assay [3] (at 50.0 µM), 26.1% (inactive) and 18.9% (inactive); in assay [4] (setting [7]), 10% (inactive); in assay [4] (setting [8]), 23% (inactive); in assay [4] (at 50.0 µM), 18.1% (inactive) and 7.55% (inactive). Moreover, the growth inhibition in assay [5] (setting [7]) is 20% (inactive); in assay [5] (setting [8]), 12% (inactive); in assay [5] (at 50.0 µM), 20.2% (inactive) and 26.8% (inactive).

For the molecule `O=C(OC1COC(OC(=O)c2ccccc2)C(OC(=O)c2ccccc2)C1OC(=O)c1ccccc1)c1ccccc1` (stereo not drawn), the growth inhibition in assay [6] (at 50.0 µM) was 20.4% (inactive) [middle of 4 runs]; in assay [1] (at 50.0 µM), -7.1% (inactive) [middle of 4 runs]; in assay [2] (at 50.0 µM), 9.5% (inactive) [middle of 4 runs]; in assay [3] (at 50.0 µM), -21.6% (inactive) [middle of 4 runs]; in assay [5] (at 50.0 µM) it was -4.1% (inactive) [middle of 4 runs].

For `CN(C)c1ccc(/C=C/c2cc[n+](C)c3ccccc23)cc1`, the growth inhibition in assay [1] (setting [7]) is 0% (inactive) and -25% (inactive); in assay [1] (setting [8]), 93% (active) and 83% (active); in assay [1] (at 50.0 µM), 97.9% (active) and 86.2% (active); in assay [2] (setting [7]) it was 3% (inactive) and -10% (inactive); in assay [2] (setting [8]), 92% (active) and 88% (active); in assay [2] (at 50.0 µM), 93.7% (active) and 83.4% (active). The growth inhibition was -2% (inactive) and -5% (inactive) in assay [3] (setting [7]); 89% (active) and 57% (inactive) in assay [3] (setting [8]); 96.6% (active) and 66.7% (inactive) in assay [3] (at 50.0 µM); -3% (inactive) and -17% (inactive) in assay [4] (setting [7]); 85% (active) and 83% (active) in assay [4] (setting [8]); 97.5% (active) and 82.8% (active) in assay [4] (at 50.0 µM). The growth inhibition in assay [5] (setting [7]) was -8% (inactive) and -21% (inactive); in assay [5] (setting [8]), 93% (active) and 80% (active); in assay [5] (at 50.0 µM), 97.7% (active).
